# In publication PMC5540273 (PLoS ONE, 2017):
# pKd: −log10 of the molar value.
# Tested on: T1, MEK5
# T1 construct: gene MAP2K5
# 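Further: kd values determined as follow-up on hits from a single-replicate KINOMEscan panel screen.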
row,Structure (SMILES),pKd
1,Cc1ccc(C(=O)Nc2ccc(Nc3ccnc4cc(-c5ccccn5)ccc34)cc2O)cc1.Cl [GW440146],8.33
2,COc1cc2ncn(-c3cc(OCC4CCCO4)c(C(N)=O)s3)c2cc1OC (stereo not shown) [GSK204607],7.09
3,Cl.NC(=O)c1cccc(Nc2nccc(Nc3ccc(Oc4cccc(Cl)c4)c(Cl)c3)n2)c1 [GW659008],7.47
4,COc1cccc(NC(=O)NC2CCN(c3ccnc(Nc4ccc(F)cc4)n3)C2)c1 (stereo not shown) [GSK1379721],6.30
5,COc1cc(Nc2nccc(N3CCC(NC(=O)Nc4cc(C)ccc4C)C3)n2)cc(OC)c1OC (stereo not shown) [GSK1379762],7.28
6,CC(C)(C)c1ccc(C(=O)Nc2cn3cc(-c4cccnc4)ccc3n2)cc1,6.72
7,COc1ccc(Nc2nccc(-c3cccc(NC(=O)c4cc5cc(F)ccc5[nH]4)c3)n2)cc1 [GSK1229782],6.70
8,COc1cc2nccc(Nc3ccc(NC(=O)c4ccc(C)cc4)c(O)c3)c2cc1OC.Cl [GW440132],8.06
9,COc1ccc(CNC(=O)NC2CCN(c3ccnc(Nc4cc(OC)c(OC)c(OC)c4)n3)C2)cc1 (stereo not shown) [GSK1379748],7.02
10,Fc1cc(Cl)ccc1Nc1ccnc2cc(-c3ccc(CN4CCCCC4)o3)ccc12 [GW560116],6.05
11,COc1cc2ncnc(Nc3ccc4nc(-c5ccccc5)[nH]c4c3)c2cc1OC.Cl [GW282450],6.17
12,Cn1cncc1-c1ccc2ncnc(Nc3ccc(OCc4ccccc4)cc3)c2c1 [GW320571],6.35
13,Cl.O=C(Nc1cccc(-c2nn3ncccc3c2-c2ccnc(Nc3cccnc3)n2)c1)c1c(F)cccc1F [GSK312879],6.64
